Inconclusive results are not listed. Entries that show only a call come without a potency. The source made the active and inactive calls. The call rests on the fitted dose curve; in most records, active means well fitted curve in the direction sought with a large enough effect; inconclusive means small, poorly fitted or top-dose-only effect, or another doubt; inactive means no such curve, though single readings can be large; an effect the other way counts as inactive or inconclusive.
tested on: Zika virus NS2B-NS3 protease (unlinked); experiment: Optimization of GU AMC qHTS for Zika virus inhibitors: Unlinked NS2B-NS3 protease assay (AID 1347151); settings: recombinant ZIKV NS2B-NS3 protease, fluorogenic AMC substrate; series mostly up to 52.5 µM; further: nearly all actives have a fitted effect of over 80% in size
Summary of the method: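 Noncovalent complex of NS2B hydrophilic domain and NS3 protease domain, 25 nM final, in 10 mM Tris-HCl pH 8.0, 0.01% Tween 20. AMC fluorescence change over 15 min at room temperature was fitted to a 4-parameter Hill equation.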

Row | Structure (SMILES) | Potency
1 | Nc1ncnc2c1ncn2[C@@H]1O[C@H](COP(=O)(O)CP(=O)(O)OP(=O)(O)O)[C@@H](O)[C@H]1O | inactive
2 | Fc1ccc2[nH]c(CN3CCN(c4ccccn4)CC3)cc2c1 | inactive
3 | Cc1cc(NC(=O)Nc2ccc3c(ccn3C)c2)sn1 | inactive
4 | Nc1nc(Cl)nc2c1ncn2[C@@H]1O[C@H](CO)[C@@H](O)[C@H]1O | inactive
5 | CNC(=O)[C@H]1O[C@@H](n2cnc3c(NCc4ccc(N)cc4)ncnc32)[C@H](O)[C@@H]1O | inactive
6 | O=[N+]([O-])c1ccc(CNc2nc(NCc3cccc(C(F)(F)F)c3)nc3nc[nH]c23)cc1 | inactive
7 | Clc1ccc(N2CCN(Cc3c[nH]c4ncccc34)CC2)cc1 | inactive
8 | OC[C@H]1O[C@@H](n2cnc3c(NC4CCCC4)ncnc32)[C@H](O)[C@@H]1O | inactive
9 | CNc1ncnc2c1ncn2[C@@H]1O[C@H](CO)[C@@H](O)[C@H]1O | inactive
10 | CSc1ccccc1N1CCN(CCCCCC(=O)NC2CCCc3ccccc32)CC1 (configuration not stated) | inactive
11 | O=c1[nH]c2cc([N+](=O)[O-])c([N+](=O)[O-])cc2[nH]c1=O | inactive

tested on: Zika virus NS2B-NS3 protease; experiment: Primary screen GU AMC qHTS for Zika virus inhibitors (AID 1347154); settings: Zika NS2B-NS3 unlinked protease, AMC fluorogenic substrate; series mostly up to 54.1 µM; further: nearly all actives have a fitted effect of over 70% in size; further: potency means the concentration at half of the fitted maximal effect
Summary of the method: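 Unlinked Zika NS2B hydrophilic domain–NS3 protease complex at 25 nM in 10 mM Tris-HCl pH 8.0, 0.01% Tween 20, with an AMC peptide substrate. Fluorescence change (340/450 nm) over 15 min at room temperature, normalized to controls, fitted to 4-parameter Hill.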

Row | Structure (SMILES) | Potency | activity change, negative = inhibition
12 | Cc1c(N)c(=O)n(-c2ccccc2)n1C | inactive | 
13 | Nc1ncnc2c1ncn2[C@@H]1O[C@H](COP(=O)(O)CP(=O)(O)OP(=O)(O)O)[C@@H](O)[C@H]1O | inactive | 
14 | CCCCCCCC/C=C/C(=O)O | inactive | 
15 | c1ccc2sc(SN3CCOCC3)nc2c1 | inactive | 
16 | Nc1ncnc2c1ncn2[C@@H]1O[C@H](COP(=O)(O)OP(=O)(O)OP(=O)(O)OP(=O)(O)OC[C@@H]2O[C@H](n3cnc4c(N)ncnc43)[C@@H](O)[C@H]2O)[C@@H](O)[C@H]1O | inactive | 
17 | C#C[C@]1(O)CC[C@H]2[C@@H]3CCc4cc(O)ccc4[C@H]3CC[C@@]21C | inactive | 
18 | Cc1ccc(O)c(-n2nc3ccccc3n2)c1 | inactive | 
19 | Cc1cc(NC(=O)Nc2ccc3c(ccn3C)c2)sn1 | inactive | 
20 | C[N+]1(C)[C@@H]2CC(OC(=O)[C@H](CO)c3ccccc3)C[C@H]1[C@@H]1O[C@@H]12 (some centres not stated) | inactive | 
21 | CCC1C(=O)OCC1Cc1cncn1C (configuration not stated) | inactive | 
22 | O=C(O)/C=C\C(=O)O | inactive | 
23 | Nc1ccc(C(=O)O)c(O)c1 | inactive | 
24 | Nc1nc(Cl)nc2c1ncn2[C@@H]1O[C@H](CO)[C@@H](O)[C@H]1O | inactive | 
25 | CNC(=O)[C@H]1O[C@@H](n2cnc3c(NCc4ccc(N)cc4)ncnc32)[C@H](O)[C@@H]1O | inactive | 
26 | N#C/C(=C\c1ccc(O)c(O)c1)C(=O)NCc1ccccc1 | inactive | 
27 | CCCCCC(O)c1cccc(OCc2ccc3ccccc3n2)c1 (configuration not stated) |  | 14.2% [at 6.83 µM] (inactive)
28 | C=CCCCCCCCCC(=O)O | inactive | 
29 | CC(C(=O)O)c1ccc(C(=O)c2ccccc2)s1 (configuration not stated) | inactive | 

Row | Structure (SMILES) | Potency | activity change, negative = inhibition
30 | Clc1ccc(N2CCN(Cc3c[nH]c4ncccc34)CC2)cc1 | inactive | 
31 | NC(=O)C(c1ccccc1)(c1ccccc1)[C@@H]1CCN(CCc2ccc3c(c2)CCO3)C1 | inactive | 
32 | CN1CCc2ccccc2Cc2[nH]c3ccccc3c2CC1 | inactive | 
33 | OC[C@H]1O[C@@H](n2cnc3c(NC4CCCC4)ncnc32)[C@H](O)[C@@H]1O | inactive | 
34 | CNc1ncnc2c1ncn2[C@@H]1O[C@H](CO)[C@@H](O)[C@H]1O | inactive | 
35 | COc1ccnc2c1CCCCC2S(=O)c1nc2ccccc2[nH]1 (configuration not stated) | 35.5 µM (active) | 
36 | O=C(OCc1ccccc1)c1ccccc1 | inactive | 
37 | CSc1ccccc1N1CCN(CCCCCC(=O)NC2CCCc3ccccc32)CC1 (configuration not stated) | inactive | 
38 | CNC(=O)c1c(I)c(NC(=O)CCCCC(=O)Nc2c(I)c(C(=O)O)c(I)c(C(=O)NC)c2I)c(I)c(C(=O)O)c1I | inactive | 
39 | c1ccc2sc(SSc3nc4ccccc4s3)nc2c1 | inactive | 
40 | CCOc1ccc2nc(S(N)(=O)=O)sc2c1 | inactive | 
41 | CCCCCCCCCCCCCCCC(=O)OC(C)C | inactive | 
42 | CC1(C)S[C@@H]2[C@H](NC(=O)[C@H](N)c3ccccc3)C(=O)N2[C@H]1C(=O)O | inactive | 
43 | O=c1[nH]c2cc([N+](=O)[O-])c([N+](=O)[O-])cc2[nH]c1=O | inactive | 
44 | Nc1c(CC(=O)O)cccc1C(=O)c1ccc(Br)cc1 | inactive | 
45 | CCCCCCCCCCCC(=O)[O][Sn]([CH2]CCC)([CH2]CCC)[O]C(=O)CCCCCCCCCCC | inactive | 
46 | CCCCCCCCCCCCOCCO | inactive | 
47 | Cc1c(C(=O)O)c(O)cc2c1C(=O)c1c(O)c([C@@H]3O[C@H](CO)[C@@H](O)[C@H](O)[C@H]3O)c(O)c(O)c1C2=O | inactive | 

Reference: PubChem BioAssay (NCATS)
